From PubChem BioAssay (NCATS) come the findings set out here.

Results filed as inconclusive are left out. A number with no mark means an inactive call. Calls come from the whole dose curve; as a rule, active = well fitted inhibition curve with a large enough effect; inconclusive = small, poorly fitted or top-dose-only effect; inactive = no such curve, though single readings can be large or run the other way. Residues, ends and D or L forms follow the SMILES beside them. *: point of attachment. Cbz = O=C(OCc1ccccc1)*

The nature of the assay: qHTS assay for measurement of the activity of small molecule inhibitors on Zika virus induced Caspase-3 activity in human iPSC derived neural progenitor cells (hNPCs) (AID 1224857). Note: nearly all actives have a fitted effect of over 65% in size. The conditions noted are these: hNPCs ZIKV-induced caspase-3/7, Caspase-Glo luminescence, 6 h; series mostly up to 45.7 µM; activity change, negative = inhibition: at the top concentration. An excerpt: National Center for Advancing Translational Sciences [NCATS]
Johns Hopkins University School of Medicine
Increase in the Caspase-3 activity indicates an activation of apoptosis cell death pathway caused by Zika virus infection in certain types of neuronal cells including human neural progenitor cells (hNPCs), astrocytes, and astrocytoma cell line (SNB-19). This cell-based caspase-3 activity assay measures the increased caspase-3 activity in the human iPSC derived neural progenitor cells (hNPCs) after a 6-hour Zika virus infection with a luminescence readout. A decrease in the luminescence signal in this assay by small molecule treatment indicates an inhibitory effect of that small molecule on the Zika virus induced caspase-3 activity that may correlate with its effect on reduction of Zika virus caused cell death.
The medium for hNPCs consists of DMEM/F12, N2 supplement (ThermoFisher, Cat.# 17502048), NEAA (ThermoFisher, Cat. # 11140050), 2 ug/ml heparin, 2 uM cyclopamine, and B27 (ThermoFisher, Cat. # 17504044). A Caspase-Glo 3/7 assay kit (catalog number G8092; Promega, Madison, WI) was used to detect caspase-3 activity induced by Zika virus infection in human cells. The reagent mixture was reconstituted as described in the protocol from the manufacturer. Polystyrene tissue culture treated and PDL coated white plates were obtained from Greiner Bio-One (Monroe, NC). Cells were seeded in 384- or 1536-well assay plates and cultured at 37 C with 5% CO2 for 16 to 20 hours. The typical cell seeding density in the 1536-well plate assay is 350 cells/well in 3 ul medium for hNPCs in tissue culture treated plates. Compounds were added to cells and incubated for one hour before addition of ZIKV solution to cells (2 FFU/cell). After incubation at 37 C with 5% CO2 for 6 hours, the reagent mixture of Caspase-Glo 3/7 assay kit was added to each well, followed by incubation at room temperature for 30 minutes. The luminescence intensity of the assay plates was measured using a ViewLux plate reader (PerkinElmer). Data were normalized by using the cell-containing wells without ZIKV as a negative control (0% induction of caspase 3/7 activity) and wells containing ZIKV infected cells (Caspase-3 activity induced) as a positive control (100% induction of caspase 3 activity). The percentage inhibitions of the increased Caspase-3 activity by small molecule inhibitors were then calculated.
(Quantitative high-throughput screening tests each substance at several concentrations.)
As for `COCc1nc2c([nH]1)c(=O)n(C)c(=O)n2CC(C)C`, the “activity change, negative = inhibition” value was 17.1%.
As to `Cn1c(=O)c2[nH]c(C3CCCC3)nc2n(C)c1=O`, the “activity change, negative = inhibition” value was -9.5%.
As for `Nc1ccc(N2C(=O)c3ccccc3C2=O)c(Cl)c1`, the “activity change, negative = inhibition” value is 8.48%.
Take `CC(=O)SC1CC2=CC(=O)CC[C@]2(C)C2CC[C@@]3(C)C(CC[C@@]34CCC(=O)O4)C12` (stereo not given in full): the “activity change, negative = inhibition” value was 3.32%.
Take `NC1(C(=O)O)CCCCC1`: the “activity change, negative = inhibition” value was 20.4%.
Regarding `OC1(c2ccc(Cl)cc2)CCN(Cc2c[nH]c3ccccc23)CC1`, the “activity change, negative = inhibition” value is -15.6%.
For the molecule `C[C@H](O)C(=O)C1=Nc2c(nc(N)[nH]c2=O)NC1`, the “activity change, negative = inhibition” value was 15.7%.
Then `CN(C)S(=O)(=O)c1ccc2c(c1)/C(=C/c1cc3c([nH]1)CCCC3)C(=O)N2`, with 12.1%; and `NCCC1CCCC(CCN)N1` (stereo not given), with -7.4%; and `Cc1cccc(C(=O)NCN2CCN(c3ccccc3C#N)CC2)c1`, with -1.65%.
In the case of `CCCCCCCCCCC/C=C\C(C)(C)/C=C\CCCC(=O)O`, the “activity change, negative = inhibition” value is -16.4%.
Turning to `CC(C)[C@H](NC(=O)OCc1ccccc1)C(=O)N[C@H](C=O)Cc1ccccc1` (Cbz-Val-Phe-aldehyde), the “activity change, negative = inhibition” value is -21.2%.
For `CC(=O)/C(C)=N/O`, the “activity change, negative = inhibition” value is -6.32%.
As to `NCCCCN=C(N)N`, the “activity change, negative = inhibition” value is -3.54%.
Then `CCOC(=O)C12CC1/C(=N/O)c1ccccc1O2` (stereo not given), with -10.8%; and `COc1ccc(-c2cc3ncc(C)n3c(Nc3ncccc3C(N)=O)n2)cc1OC`, with 26.7%; and `CC(C)(C)NCC(O)COc1cccc2[nH]c(=O)[nH]c12` (stereo not given), with -9.77%.
Consider `Nc1ccc(-c2nc3ccc(-c4nc5ccc(N)cc5[nH]4)cc3[nH]2)cc1`, for which the “activity change, negative = inhibition” value was 18%.
`CNC(=O)c1cc2c(cn1)[nH]c1ccccc12`: the “activity change, negative = inhibition” value was -11.8%.
Regarding `O=C(O)C1=CCCNC1`, the “activity change, negative = inhibition” value was -5.45%.
As for `O=C(O)c1cc2cc(F)ccc2[nH]1`, the “activity change, negative = inhibition” value was -4.19%.
On to `C=C1C[C@@]23CC[C@H]4[C@@](C)(CCC[C@@]4(C)C(=O)OC4OC(CO)C(O)C(O)C4O)[C@@H]2CC[C@]1(OC1OC(CO)C(O)C(O)C1OC1OC(CO)C(O)C(O)C1O)C3` (stereo not given in full), for which the “activity change, negative = inhibition” value was -19.3%.
As for `Cc1nc2n(c(=O)c1CCN1CCC(c3noc4cc(F)ccc34)CC1)CCCC2O` (stereo not given), the “activity change, negative = inhibition” value was -12.6%.
In the case of `CSc1nc(N)c2ncn([C@@H]3O[C@H](COP(=O)(O)OP(=O)(O)O)C(O)[C@H]3O)c2n1` (stereo not given in full) it was 14.5%; in that of `C=C1C[C@@]23CC[C@H]4[C@@](C)(CCC[C@@]4(C)C(=O)O)[C@@H]2CC[C@]1(O)C3`, 6.07%; in that of `NCC(O)C1CCCCCCC1` (stereo not given), 0.359%.
Then `N=C(N)SCCc1cnc[nH]1`, with -8.71%; and `NC1C=CC=C(C(=O)O)C1` (stereo not given), with 14.3%; and `CC(C)NC[C@H](O)COc1ccc(CC(N)=O)cc1`, with -6.05%.
On to `CO/N=C(\C(=O)N[C@@H]1C(=O)N2C(C(=O)O)=C(CSc3nc(=O)c(O)nn3C)CSC12)c1csc(N)n1` (stereo not given in full), for which the “activity change, negative = inhibition” value is 5.2%.
In the case of `CCCCCCCCCCC(C)(C)C(=O)Nc1c(OC)cc(OC)cc1OC` it was -8.48%.
`N#Cc1cc2nc(O)c(O)nc2cc1[N+](=O)[O-]`: the “activity change, negative = inhibition” value is -5.89%.
`CN1CCc2cc(Cl)c(O)cc2[C@@H](c2ccccc2)C1`: the “activity change, negative = inhibition” value was 0.271%.
In the case of `N[C@H](C(=O)O)[C@H]1C[C@@H]1C(=O)O`, the “activity change, negative = inhibition” value is -3.79%.
Take `N[C@H](C(=O)O)[C@H](Cc1ccccc1)C(=O)O`: the “activity change, negative = inhibition” value is 6.09%.
For the molecule `OCC1NCC(O)C(O)C1O` (stereo not given), the “activity change, negative = inhibition” value was -9.04%.
Then `O=c1oc(Cl)c(Cl)c2ccccc12`, with 45%; and `CCC(=O)N1CCN(C(=O)c2ccccc2)CC1`, with -11.8%.
For `CC(C)NC[C@H](O)COc1cccc2ccccc12`, the “activity change, negative = inhibition” value was -10.8%.
In the case of `Cn1cc(C(F)(F)F)nc1-c1ccc(OCC(O)CNCCOc2ccc(O)c(C(N)=O)c2)cc1` (stereo not given) it was 5.83%.
